Results on 18 compounds are retold here after PubChem BioAssay (NCATS).

Structures are written as SMILES. Inconclusive results are not listed. Activity calls are given as the source filed them. Unless noted, the call rests on the fitted dose curve; in most records, active means well fitted curve in the direction sought with a large enough effect; inconclusive means small, poorly fitted or top-dose-only effect, or another doubt; inactive means no such curve, though single readings can be large; an effect the other way counts as inactive or inconclusive.

The nature of assay [1]: qHTS to identify inhibitors of the type 1 interferon - major histocompatibility complex class I in skeletal muscle: primary screen against the NCATS Mechanism Interrogation Plate v5.0 (MIPE) Libary (AID 1347411). Further: nearly all actives have a fitted effect of over 65% in size. Further: potency means the concentration at half of the fitted maximal effect.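 On activity change, negative = inhibition: plate controls were vehicle for no effect and reference inhibitor for full effect.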 The procedure, abridged:
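Immortalized human C25cl48 myoblasts with HiBit knocked into endogenous HLA-B*08:01 were stimulated with 4.0 ng/ml IFN-beta and exposed to compounds (11-point 1:3 titration, top 46 uM final) for 24 hrs at 37 C; HiBiT lytic luminescence measured.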

Assay [2] can be described thus: Primary qHTS for inhibitors of nuclear receptor binding SET domain protein 2 (NSD2) in an isogenic RCH-ACV NSD2 p.E1099K mutant (9B) (AID 1645876). Further: nearly all actives have a fitted effect of over 70% in size. Further: potency means the concentration at half of the fitted maximal effect. On activity change, negative = viability loss: on the % scale 0 is the no-effect control and ±100 the full control effect.
Assay [3] can be described thus: Primary qHTS for inhibitors of nuclear receptor binding SET domain protein 2 (NSD2) in an RCH-ACV wild type WT cells (2C) (AID 1645877). Further: nearly all actives have a fitted effect of over 70% in size. Further: potency means the concentration at half of the fitted maximal effect. On activity change, negative = cell killing: on the % scale 0 is the no-effect control and ±100 the full control effect.
In assay [4] the target is Phospholipid hydroperoxide glutathione peroxidase GPX4 (Homo sapiens) (UniProt P36969). The assay can be described thus: Primary qHTS Assay for Inhibitors of Recombinant Selenoprotein Glutathione Peroxidase 4 (GPX4) (AID 1845192). Further: nearly all actives have a fitted effect of over 65% in size. On activity change, negative = inhibition: series mostly up to about 50 µM; on the % scale 0 is the no-effect control and ±100 the full control effect. As to conditions: outcome: dose series up to 50 µM unless noted. The procedure, abridged: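 GR-coupled readout: 100 nM GR, 1 mM GSH, 0.5 mM NADPH; NADPH fluorescence (ex 340/em 450 nm) read at t=0 and after 15 min RT. GPX4 200 nM, preincubated 30 min with compound; substrate 0.5 mM CHP.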
A general note: qHTS replaces the single test concentration by a dilution series.

Assay [5] is described as follows: qHTS drug screen for cell cycle checkpoint inhibitors in PARPi-resistant BRCA-mutant ovarian cancer cell lines. (AID 1963452; calls by dose curve). As to conditions: PEO1/OlaR viability, CellTiter-Glo luminescence, 96 h, stronger effect = lower value. In outline: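 PEO1, PEO4 and PEO1/OlaR ovarian cancer cells, 600 per well, exposed 96 h at 37C to a dilution series. Viability read by CellTiter-Glo luminescence, normalized to DMSO and empty wells; activity summarized as Z-AUC.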

A short description of assay [6]: qHTS Assay for Identifying Gametocytocidal Compounds (AID 743244).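 Further: on the % scale 0 is the no-effect control and ±100 the full control effect; actives lower the fluorescent signal which means gametocytes are killed.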 To be noted: P. falciparum 3D7 stage III-V gametocytes, alamarBlue, 72 h; stronger effect = lower value. In outline: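 Using 20,000 stage III–V 3D7 gametocytes per well, compounds were incubated 72 h under 37 °C/5% CO2. Viability was then assessed by 24 h alamarBlue reduction, measured fluorometrically at 525/598 nm.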

For assay [7], the target named is Glutathione peroxidase 1 (Homo sapiens) (UniProt P07203). Put plainly: Primary qHTS Assay for Inhibitors of Recombinant Selenoprotein Glutathione Peroxidase 1 (GPX1) (AID 1845191). Further: nearly all actives have a fitted effect of over 65% in size. Further: potency means the concentration at half of the fitted maximal effect. On activity, negative = inhibition: on the % scale 0 is the no-effect control and ±100 the full control effect. In outline:
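Recombinant GPX1 (10 nM final) was preincubated with compound for 30 min at room temperature, then reacted with 1 mM GSH, 0.5 mM CHP, 0.5 mM NADPH and 100 nM glutathione reductase; NADPH fluorescence (340/450 nm) was read at 0 and 15 min.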

[8] abbreviates: measured here: PEO1 parental Z-AUC.

Chain of Glutathione peroxidase 1 (Homo sapiens) (P07203 whole entry, looked up): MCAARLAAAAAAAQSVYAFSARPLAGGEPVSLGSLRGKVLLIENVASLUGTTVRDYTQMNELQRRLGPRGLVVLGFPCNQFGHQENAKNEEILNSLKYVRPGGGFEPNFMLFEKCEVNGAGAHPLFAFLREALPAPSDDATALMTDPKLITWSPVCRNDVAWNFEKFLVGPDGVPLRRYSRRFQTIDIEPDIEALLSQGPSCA
Chain of Phospholipid hydroperoxide glutathione peroxidase GPX4 (Homo sapiens) (P36969 whole entry, looked up): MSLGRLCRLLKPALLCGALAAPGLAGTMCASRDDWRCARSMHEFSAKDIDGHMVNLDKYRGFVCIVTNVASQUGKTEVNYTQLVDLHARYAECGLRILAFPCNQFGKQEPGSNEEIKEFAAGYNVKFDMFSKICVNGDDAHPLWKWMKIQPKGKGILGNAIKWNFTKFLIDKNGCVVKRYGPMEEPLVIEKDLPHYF

With `CCC(=O)O[C@]1(C(=O)CO)CC[C@H]2[C@@H]3CCC4=CC(=O)CC[C@]4(C)[C@H]3CC[C@@]21C`, the Potency entry in assay [1], in assay [2], in assay [3] and in assay [4] was “inactive” throughout. In addition, the Z-AUC in assay [5] was 1.13 (inactive); in assay [5] (setting [8]), 0.73; in assay [5] (measured here: PEO4 Z-AUC), 1.13.

Turning to `CN1[C@@H]2CCC[C@H]1CC(NC(=O)c1nn(C)c3ccccc13)C2` (some centres undefined), the max response in assay [6] was 3.13% (inactive). In addition, the Potency entry in assay [1], in assay [2] and in assay [3] was “inactive” in each case.

Turning to `O=C(O)/C(S)=C/c1ccc(I)cc1`, the Potency entry in assay [1], in assay [2] and in assay [7] was “inactive” in each case. In addition, the Z-AUC in assay [5] is 0.452 (inactive); in assay [5] (setting [8]), 0.731; in assay [5] (measured here: PEO4 Z-AUC) it was 0.789.

For the compound `C=CC(=O)N1CC(N2CCN(C(=O)CNc3cc(C4(C)CC4)c(Cl)cc3O)CC2)C1`, the Potency entry in assay [1], in assay [7] and in assay [4] was “inactive” throughout. The Potency in assay [2] is 23.5 µM (active). The values for the Z-AUC in assay [5], in assay [5] (setting [8]) and in assay [5] (measured here: PEO4 Z-AUC) were -0.243 (inactive), -0.485 and -0.295, respectively.

As to `CC1(C)CCC2(CC1)N[C@@H](C(=O)N[C@@H]1CC[C@@H](C(N)=O)OC1)[C@H](c1ccnc(Cl)c1F)[C@]21C(=O)Nc2cc(Cl)ccc21`, the Potency was 17.9 µM (active) in assay [1], 0.319 µM (active) in assay [2] and 0.201 µM (active) in assay [3]. Also, in assay [4], the Potency result is “inactive”. For the same compound, the Z-AUC in assay [5] was -0.537 (inactive); in assay [5] (setting [8]), -0.326; in assay [5] (measured here: PEO4 Z-AUC) it was -0.309.

Take `O=C(/C=C/N1C[C@H]2C[C@@H]1CN2c1ccccn1)c1ccccc1O`: the Potency entry in assay [1], in assay [2], in assay [3] and in assay [4] was “inactive” each time. The Z-AUC was 1.02 (inactive) in assay [5], 0.925 in assay [5] (setting [8]) and 0.836 in assay [5] (measured here: PEO4 Z-AUC).

Turning to `Cc1cc(C)c2c(c1)[C@@H](N(Cc1cc(C(F)(F)F)cc(C(F)(F)F)c1)c1nnn(C)n1)CCCN2CC1CCC(C(=O)O)CC1` (some centres undefined), the Potency result in assay [1], in assay [2] and in assay [7] was “inactive” each time. The Z-AUC in assay [5] is 0.561 (inactive); in assay [5] (setting [8]) it was 1.04; in assay [5] (measured here: PEO4 Z-AUC) it was 0.634.

Consider `CN(C)CCNC(=O)COc1c2cccc1Cc1cccc(c1OCC(=O)NCCN(C)C)Cc1cccc(c1OCC(=O)NCCN(C)C)Cc1cccc(c1OCC(=O)NCCN(C)C)C2`, for which, in assay [1], the activity change, negative = inhibition is -36% [at 8.44 µM] (inactive). Also, the activity change, negative = viability loss in assay [2] was 4.69% [at 9.23 µM] (inactive). Further, the activity change, negative = cell killing in assay [3] is 5.34% [at 9.23 µM] (inactive). Besides, the outcome in assay [4] is “inactive [at 9.73 µM]”. Moreover, the Z-AUC in assay [5] was -0.309 (inactive); in assay [5] (setting [8]), -0.716; in assay [5] (measured here: PEO4 Z-AUC), -0.127.

Take `CCS(=O)(=O)N1CCC(C(C)n2c(C)c(C(=O)NCc3c(OC)cc(C)[nH]c3=O)c3ccccc32)CC1` (centres undefined): the Potency entry in assay [1], in assay [2], in assay [7] and in assay [4] was “inactive” in each case. Further, the Z-AUC was 1.37 (inactive) in assay [5], 0.975 in assay [5] (setting [8]) and 0.959 in assay [5] (measured here: PEO4 Z-AUC).

For `Cc1cc(O)cc2c1[C@]1(C)CC[C@H]3C(C)(C)CCC[C@]3(C)[C@H]1C2`, in assay [1], the activity change, negative = inhibition was -19.8% [at 5.1 µM] (inactive). The activity change, negative = viability loss in assay [2] is -32.6% [at 4.96 µM] (inactive). Moreover, the activity, negative = inhibition in assay [7] was -4.81% [at 4.49 µM] (inactive). Further, the outcome in assay [4] is “inactive [at 4.52 µM]”. The Z-AUC is 1.24 (inactive) in assay [5], 0.915 in assay [5] (setting [8]) and 1 in assay [5] (measured here: PEO4 Z-AUC).

As to `Cc1cc(Nc2cc(N)ncn2)c(=O)n2c1C(=O)NC21CCCCC1`, the Potency entry in assay [1], in assay [7] and in assay [4] was “inactive” each time. For the same compound, the Potency in assay [2] is 2.57 µM (active). The Z-AUC in assay [5] is -0.649 (inactive); in assay [5] (setting [8]), 0.752; in assay [5] (measured here: PEO4 Z-AUC), 0.801.

In the case of `CC[C@H]1OC(=O)[C@H](C)C(=O)[C@H](C)[C@@H](O[C@H]2O[C@H](C)C[C@H](N(C)C)[C@H]2O)[C@](C)(OC)C[C@@H](C)C(=O)[C@H](C)[C@H]2N(CCCCn3cnc(-c4cccnc4)c3)C(=O)O[C@]12C`, the Potency entry in assay [1], in assay [2], in assay [3] and in assay [4] was “inactive” in each case. The figures for the Z-AUC in assay [5], in assay [5] (setting [8]) and in assay [5] (measured here: PEO4 Z-AUC) were 0.729 (inactive), 0.267 and -0.0116, respectively.

As to `O=c1ncccn1[C@@H]1O[C@H](CO)[C@@H](O)[C@H]1O`, the Potency entry in assay [1], in assay [2], in assay [7] and in assay [4] was “inactive” in each case. Further, the Z-AUC in assay [5] is -0.938 (inactive); in assay [5] (setting [8]), -0.911; in assay [5] (measured here: PEO4 Z-AUC) it was -1.39.

In the case of `Nc1nc(N)c2nc(-c3cccc(Cl)c3)c(N)nc2n1`, in assay [1], the Potency result was “inactive”. The Potency in assay [2] was 1.05 µM (active); in assay [7], 4.09 µM (active). The Z-AUC is -0.747 (inactive) in assay [5], -0.162 in assay [5] (setting [8]) and -0.371 in assay [5] (measured here: PEO4 Z-AUC).

As for `CC(=O)N[C@H]1[C@H](O[C@@H]2c3ccc(c(Cl)c3)Oc3cc4cc(c3O[C@@H]3O[C@H](CO)[C@@H](O)[C@H](O)[C@H]3NC(=O)CCCCCCCC(C)C)Oc3ccc(cc3Cl)C[C@H]3NC(=O)[C@H](N)c5ccc(O)c(c5)Oc5cc(O)cc(c5)[C@H](NC3=O)C(=O)N[C@H]4C(=O)N[C@H]3C(=O)N[C@@H]2C(=O)N[C@@H](C(=O)O)c2cc(O)cc(O[C@H]4O[C@H](CO)[C@@H](O)[C@H](O)[C@@H]4O)c2-c2cc3ccc2O)O[C@H](CO)[C@@H](O)[C@@H]1O`, the Potency entry in assay [1], in assay [2], in assay [3] and in assay [4] was “inactive” in each case. Further, the Z-AUC in assay [5] is 0.721 (inactive); in assay [5] (setting [8]) it was 0.652; in assay [5] (measured here: PEO4 Z-AUC), 1.05.

On to `CONC(=O)Nc1ccc(-c2sc3c(c2CN(C)C)c(=O)n(-c2ccc(OC)nn2)c(=O)n3Cc2c(F)cccc2F)cc1`, for which the Potency result in assay [1], in assay [2], in assay [7] and in assay [4] was “inactive” each time. Further, the Z-AUC in assay [5] was 0.387 (inactive); in assay [5] (setting [8]), 0.895; in assay [5] (measured here: PEO4 Z-AUC), 0.818.

`COc1cc2c3c(n(CCCN4CCOCC4)c(=O)c2cc1OC)-c1cc2c(cc1C3=O)OCO2`: the Potency result in assay [1] and in assay [4] was “inactive” in each case. For the same compound, the figures for the Potency in assay [2] and in assay [3] were 0.372 µM (active) and 0.209 µM (active), respectively. Further, the Z-AUC is -2.49 (inactive) in assay [5], -2.16 in assay [5] (setting [8]) and -0.656 in assay [5] (measured here: PEO4 Z-AUC).

Turning to `CCN(CC)CCNc1ccc(C)c2sc3ccccc3c(=O)c12`, the Potency in assay [1] was 26.2 µM (active); in assay [2], 5.9 µM (active); in assay [3] it was 5.25 µM (active). Besides, the Z-AUC in assay [5] was -1.21 (inactive); in assay [5] (setting [8]) it was -0.605; in assay [5] (measured here: PEO4 Z-AUC), -0.562.
